Among the data in PubChem BioAssay AID1259240 (Keith Lab, Institute of Cancer Science, University of …, 2017) are fold change values, retold here.

Unmarked numbers belong to inactive results. Active and inactive are the calls of the source. Rule as the data show it: active = fold change mostly below about -2 (no sharp cut-off); inactive = mostly above about -1.8.

The nature of the test: TERT promoter activity modulators, primary screen, cell-based, luciferase reporter, human (AID 1259240). The note with it: A2780 TERT promoter luciferase reporter, 16 h; at 20 µM, fold versus average of vehicle-only wells.
With `CCOC(=O)C1CCCN(c2c(N3CCOCC3)c(=O)c2=O)C1` (stereo unspecified), the fold change was -1.15.

With `Brc1c(C[n+]2ccccc2)nc2ccccn12`, the fold change was -1.91.

Consider `CCOc1csc2nc(C)cc(C)c12`, for which the fold change is -1.22.

Take `CCOc1ccc2c(c1)CN(Cc1ccc(Cl)cc1)CO2`: the fold change was -1.71.

With `CCOC(=O)N1CCC(Nc2c(NCCN3CCCCC3CC)c(=O)c2=O)CC1` (stereo unspecified), the fold change is -1.19.

With `CN(CC(=O)Nc1ccc(Br)cc1)S(=O)(=O)c1ccc2c(c1)CCC(=O)N2`, the fold change was -1.38.

Regarding `O=c1/c(=C/c2ccc(F)cc2)sc2nc(-c3ccco3)nn12`, the fold change was -1.22.

Regarding `Cc1cc2c(c(=O)[nH]1)C(=O)O/C2=C\c1cc([N+](=O)[O-])ccc1O`, the fold change is -1.57.

Consider `CCOC(=O)N1CCC(Nc2c(N3CC(C)CC(C)C3)c(=O)c2=O)CC1` (stereo unspecified), for which the fold change was 1.09.

As to `COc1ccccc1NC(=O)Nc1ccc2c(c1)C(=O)OC2`, the fold change is 1.33.

In the case of `Brc1cccc(-c2nc3cnccn3c2NC2CCCCC2)c1`, the fold change is -1.11.

Turning to `CCN1CCN(C(=O)CN2C(=O)COc3ccc(S(=O)(=O)N4CCC(C)CC4)cc32)CC1`, the fold change is 1.16.

Consider `CCC(C(=O)O)N1C(=O)/C(=C/c2ccc(OC)cc2)SC1=S` (stereo unspecified), for which the fold change is -2.97 (active).

In the case of `Cc1cccc2sc(NC(=O)c3ccc(CNc4c(NC5CCCC5)c(=O)c4=O)cc3)nc12`, the fold change is -1.04.

For `Cc1nc2c(-c3ccc(F)cc3)c(C)nn2c(C)c1CCC(=O)NCc1ccc2c(c1)OCO2`, the fold change was 1.02.

In the case of `O=C(NCCCN1CCCC1)C(=O)Nc1ccc2nc3n(c(=O)c2c1)CCCCC3`, the fold change was 1.01.
